Reference: PubChem BioAssay AID2568 (National Center for Advancing Translational Sciences (NCATS), 2010)
Records with an inconclusive call do not appear. The source made the active and inactive calls. The call rests on the fitted dose curve.

Target: Neuropeptide S receptor (Homo sapiens) (UniProt Q6W5P4)
Test: Confirmation Concentration-Response Assay for Antagonists of the Neuropeptide S Receptor: cAMP Signal Transduction, SAR for Probe
Settings: CHO-NPSR cells, cAMP TR-FRET, antagonist mode; series mostly up to 47.8 µM
Outline: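 CHO cells stably expressing NPSR (1200 cells/well, cultured 16–30 h) received compound at up to 46 μM final. They were then stimulated for 60 min at 37 °C with reagent containing 100 nM NPS and RO-201724. cAMP was read by LANCE TR-FRET (665/620 ratio), and IC50 came from Hill-equation fits.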

Chain of Neuropeptide S receptor (Homo sapiens) (Q6W5P4 whole entry, looked up): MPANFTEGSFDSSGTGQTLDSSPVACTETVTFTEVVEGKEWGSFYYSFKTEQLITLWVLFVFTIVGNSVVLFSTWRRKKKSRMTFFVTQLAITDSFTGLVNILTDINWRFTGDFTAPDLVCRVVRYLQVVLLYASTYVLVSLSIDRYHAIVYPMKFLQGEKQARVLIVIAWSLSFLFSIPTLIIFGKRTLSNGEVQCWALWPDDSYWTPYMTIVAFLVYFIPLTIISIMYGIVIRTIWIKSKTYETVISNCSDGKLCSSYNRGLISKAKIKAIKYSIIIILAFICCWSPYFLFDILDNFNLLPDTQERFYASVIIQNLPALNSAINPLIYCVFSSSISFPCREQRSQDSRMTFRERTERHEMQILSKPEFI

Row | SMILES | Potency
1 | COc1cccc(C2c3c(ncn(-c4ccccc4Br)c3=N)Oc3ccc4ccccc4c32)c1 (stereo not given) | 12.2 µM (active)
2 | COc1ccc(C2c3c(n(CCCc4ccccc4)cnc3=N)Oc3ccc4ccccc4c32)cc1OC (stereo not given) | 24.4 µM (active)
3 | O=C1OC(c2ccccc2)(c2ccccc2)N2CCN(C(=O)NCc3ccc(F)cc3)CC12 (stereo not given) | 1.94 µM (active)
4 | Cc1c(P(=O)(c2ccccc2)c2ccccc2)c2ccccc2n1C | inactive
5 | COc1ccc(C2c3c(ncn(Cc4ccccc4)c3=N)Oc3ccc4ccccc4c32)cc1OC (stereo not given) | 19.4 µM (active)
